Source: publication PMC5540273 (PLoS ONE, 2017)

These compounds were tested on EPHA2. Conditions: concentration: 1 μM, replicates: in singlicate; n = 1.
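Further: KINOMEscan kinase panel screen.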

| Compound | %Inh [%] |
| --- | --- |
| CC(=O)N1CCN(c2ccc(Nc3nccc(-c4sc(C(C)C)nc4-c4cccc(NS(=O)(=O)c5cccc(Cl)c5)c4)n3)cn2)CC1 [GSK1660437] | 3 |
| CN(C)S(=O)(=O)c1cc(-c2ccc3nccc(-c4cccc(S(N)(=O)=O)c4)c3c2)cnc1N [GSK1669921] | 9 |
| O=C(NC1CCN(c2ccnc(Nc3ccc(F)cc3)n2)C1)c1cc2ccccc2s1 (stereo not shown) [GSK1379716] | 17 |
| Cn1cc(-c2ccc3c(c2)CCN3C(=O)Cc2cccc(Cl)c2)c2c(N)ncnc21 [GSK2606590] | 10 |
| FC(F)(F)c1ccc(/C=C/c2cncnc2Nc2ccc3[nH]c(Cc4ccccc4)nc3c2)cc1 [GW709199] | 12 |
| Cl.c1ccc(-c2ccc3c(Nc4ccc5[nH]ccc5c4)ccnc3c2)nc1 [GW440138] | 1 |
| c1ccc(-c2n[nH]cc2Nc2ccnc3ccccc23)nc1 [GW694077] | 0 |
| CC(C)c1nc(-c2cccc(NS(=O)(=O)c3c(F)cccc3F)c2F)c(-c2ccnc(Nc3ccc(N4CCOCC4)nc3)n2)s1 [GSK2008607] | 86 |
| COc1cc(Nc2nccc(N3CCC(NC(=O)c4cc5ccccc5s4)C3)n2)cc(OC)c1OC (stereo not shown) [GSK1379760] | 9 |
| COc1cc(Nc2ncc3c(C)nc(-c4cc5ccccc5[nH]4)n3n2)cc(OC)c1OC [GW869516] | 49 |
| Cn1cc(-c2[nH]c3cc(NC(=O)[C@H](N)C4CCCCC4)cc4c3c2C=NNC4=O)cn1 | 1 |
| COC(=O)Nc1nc2ccc(Oc3ccc(NC(=O)Nc4cc(C(F)(F)F)ccc4F)cc3)cc2n1C.Cl [GW692089] | 75 |
| CCS(=O)(=O)c1ccc(OC)c(Nc2nccc(-c3c(-c4cccc(NC(=O)c5c(F)cccc5F)c4)nn4ncccc34)n2)c1 [GSK326180] | 0 |
| CCn1c(-c2nonc2N)nc2c(C#CC(C)(C)O)nc(OC[C@H](N)c3ccccc3)cc21 [GSK943949] | 5 |
| CC(=O)Nc1nc2cnc(Nc3cc(NC(=O)c4cccc(C5(C#N)CC5)c4Cl)ccc3C)nc2s1 | 79 |
| COc1ccc(CNC(=O)NC2CCN(c3ccnc(Nc4ccc(F)cc4)n3)CC2)cc1 [GSK1379788] | 1 |
| O=C(O)C(F)(F)F.O=C(O)C(F)(F)F.O=c1[nH]ccc2nc(N[C@@H]3CCCNC3)nc(Nc3ccc(S(=O)(=O)N4CCOCC4)cc3)c12 [GSK2177277] | 28 |
| Cc1occc1-c1ncc(OC[C@@H](N)Cc2c[nH]c3ccccc23)cc1-c1ccc2[nH]nc(C)c2c1.O=C(O)C(F)(F)F [GSK682037] | 9 |
| CSc1cccc2c(-c3ccncn3)c(-c3ccc(F)cc3)nn12 [GW514786] | 7 |

| Compound | %Inh [%] |
| --- | --- |
| CN1CCN(Cc2cccc(-c3ccc4c(Nc5ccc(Oc6ccccc6)cc5)ccnc4c3)c2)CC1 [GW578342] | 4 |
| COc1cccc(NC(=O)NC2CCN(c3ccnc(Nc4cc(OC)c(OC)c(OC)c4)n3)C2)c1 (stereo not shown) [GSK1379763] | 0 |
| CN1CCN(CCCNc2nccc(-c3c(-c4ccc(F)cc4)nn4cc(C(F)(F)F)ccc34)n2)CC1 [GW621581] | 0 |
| COc1cc(Nc2nccc(N3CCC(NC(=O)Nc4cccc(C(C)=O)c4)C3)n2)cc(OC)c1OC (stereo not shown) [GSK1379753] | 0 |
| Cn1cc(-c2ccc3c(c2)CCN3C(=O)Cc2cccc(F)c2)c2c(N)ncnc21 [GSK2603358] | 0 |
| Clc1ccc(-c2nn3ncccc3c2-c2ccnc(Nc3ccc4c(c3)OCCO4)n2)cc1 [GW829116] | 0 |
| Cl.Cl.NCC(NC(=O)c1cc(-c2ccccc2)c(-c2ccnc3[nH]ccc23)s1)c1ccccc1 (stereo not shown) [GSK1321561] | 21 |
| c1ccc(Oc2ccc(Nc3ccnc4cc(-c5ccc(CNCCN6CCOCC6)o5)ccc34)cc2)nc1 [GW567145] | 12 |
| CC(C)(C)c1ccc2nccc(Nc3cccc(O)c3)c2c1 [GW856795] | 18 |
| COc1ccc(-c2coc3ccc(-c4nnc(SCc5ccc(OC)c(C(F)(F)F)c5)o4)cc23)cc1 | 2 |
| COc1cccc(C2=C(Nc3ccc(Cl)c(C(=O)O)c3)C(=O)NC2=O)c1 [SB-390769] | 10 |
| O=C(Nc1n[nH]c2nc(-c3ccc(O)cc3)ccc12)C1CC1 [SB-710363] | 0 |
| CNC(=O)c1ccccc1Nc1nc(Nc2ccc(N3CCOCC3)cc2)ncc1Cl.Cl [GSK1576028] | 53 |
| COc1ccc(Nc2nccc(NCCNC(=O)c3cc4ccccc4s3)n2)cc1 [GSK1379896] | 8 |
| COc1cc(Nc2nccc(-c3c(-c4cccc(NC(=O)c5c(F)cccc5F)c4)nn4ccccc34)n2)cc(OC)c1OC [GSK323521] | 16 |
| Cc1ccc(C(=O)N2CC[C@@H](O)C2)cc1-n1c(C)cc(OCc2ccc(F)cc2F)c(Br)c1=O | 76 |
| Cc1ccc(S(=O)(=O)Nc2ccc(Nc3nccc(Nc4cccc5[nH]ncc45)n3)cc2)cc1 [GSK581271] | 21 |
| COc1cc2c(cc1OCCN1CCNCC1)ncc1c3ccc(C#N)cc3[nH]c21 | 3 |
